# Source: PubChem BioAssay (EPA / NIEHS)
# Activity calls are given as the source filed them. The calls were made as follows: active = hit-call score of the fitted dose curve at least 0.9, where 1 is the maximum; inactive = score below 0.9.
# Experiment: CCTE_Shafer_MEA_dev_inter_network_spike_interval_mean: CCTE's Neural Network Formation Assay for Mean Inter-network Spike Interval, Shafer Lab (AID 2284047);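 as to AC50: potency for a decrease in mean inter-network spike interval below DMSO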
# Protocol: CCTE_Shafer_MEA_dev assay is conducted using Axion Biosystems 48 well microelectrode array (MEA) plates and Maestro recording system. Each well of the MEA plate contains a grid of 16 microelectrodes embedded in the culture surface. Electrically active cells, such as neurons, can be cultured over the electrodes, and electrical activity in these cells can be recorded extracellularly. The spontaneous firing of neurons is captured from each electrode on a microsecond timescale providing both temporally and spatially precise data. […] The CCTE_Shafer_MEA_dev assay uses primary cultures of rat cortical neurons. Recordings are made on days post-plating 5, 7, 9 and 12. As these cultures mature over time, neural networks develop functional activity and form cohesive networks in which electrical activity can be highly coordinated. CCTE_Shafer_MEA_dev_inter_network_spike_interval_mean is 1 of 19 assay components of the CCTE_Shafer_MEA_dev assay. It measures the average time interval between network spikes (temporally-clustered groups of actional potential firing across multiple electrodes) as the average time between peaks of consecutive network spikes during a recording in a microelectrode array (MEA) using Axion Biosystems Maestro 768 channel amplifier with the AxIS adaptive spike detector. To collapse across multiple recordings made on days post-plating 5, 7, 9 and 12, the trapezoidal area-under-the-curve of the component is calculated.Data from the assay component CCTE_Shafer_MEA_dev_inter_network_spike_interval_mean was analyzed into 1 assay endpoint. This assay endpoint, CCTE_Shafer_MEA_dev_inter_network_spike_interval_mean, was analyzed in the negative analysis fitting direction relative to DMSO as the negative control and baseline of activity. Using a type of functional reporter, gain or loss-of-signal activity can be used to understand electrical activity.
# On the day prior to culture, each well was coated thoroughly with 150 uL of 0.05% polyethyleneimine (PEI, Sigma Cat P3143) in 50 mM HEPES (Sigma Cat H7523) at a pH of 8. The plate was incubated at 37C for one hour. PEI was rinsed out with 500 uL of sterile water three times. Plates were stored at 4C until the day of culture. This culture was plated at a seeding density of 1.5 x 10^5 cells/well on a 48-well MEA plate, prepared as described above. Cells were administered via a 25 uL media/laminin ([…]; Sigma Cat L2020-1MG) drop directly onto the microelectrode array, as adding the cells with the laminin results in better attachment than pre-coating with laminin. After 2 hours, an additional 475 uL of cortical media was added and the cells returned to the incubator. Exposure starts at day 0 of plating and is continued over twelve days of network development until the experiment is terminated. Cells are fed with fresh medium on DIV 5 and 9, following the recordings on those days. The entire volume of media in the well is exchanged and any vehicle or compound treatment is renewed. Complete details are found in OP-NHEERL/ISTD/SBB/TJS/2015-03-r0 (available on request, email shafer.tim@epa.gov). Measurement of the electrical activity is non-invasive, and recordings can be made from the same plate over multiple different days of the culture. In cortical neurons, this allows for the measurement of extracellular action potentials over the period during which networks form in the MEA plate.
Structure (SMILES),outcome,AC50
CCOP(=S)(OCC)Oc1nc(Cl)c(Cl)cc1Cl,inactive,–
O=C1C2(Cl)C3(Cl)C4(Cl)C(Cl)(Cl)C5(Cl)C3(Cl)C1(Cl)C5(Cl)C24Cl (stereo unspecified),–,1.31 nM (active)
CC(=O)[O][Hg][c]1ccccc1,–,25.5 nM (active)
C=C(C)C(=O)[O][Sn]([CH2]CCC)([CH2]CCC)[CH2]CCC,inactive,–
CCC(=O)C(CC(C)N(C)C)(c1ccccc1)c1ccccc1 (stereo unspecified),inactive,–
O=C(O)C(F)(F)C(F)(F)C(F)(F)C(F)(F)C(F)(F)C(F)(F)C(F)(F)C(F)(F)C(F)(F)C(F)(F)F,inactive,–
Cn1sc(Cl)cc1=O,inactive,–
CC(C)(C)c1cc(O)ccc1O,inactive,–
ClC1(Cl)C2(Cl)C3(Cl)C4(Cl)C(Cl)(Cl)C5(Cl)C3(Cl)C1(Cl)C5(Cl)C24Cl (stereo unspecified),inactive,–
O=C(O)C(F)(F)C(F)(F)C(F)(F)C(F)(F)C(F)(F)C(F)(F)F,inactive,–
COP(=O)(OC)O/C(=C\Cl)c1cc(Cl)c(Cl)cc1Cl,inactive,–
